The record followed here is PubChem BioAssay (NCI).

Assay [1] is described as follows: NCI Yeast Anticancer Drug Screen. Data for the rad50 strain (AID 155).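 Further: 0% = growth of vehicle-only cultures of the same strain.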 The note with it: S. cerevisiae rad50 strain growth inhibition, stronger effect = higher value; at 50.0 µM unless noted. In outline: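 Growth of the mutant yeast was measured after compound exposure and referenced to vehicle-treated cultures.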
Assay [2] is described as follows: NCI Yeast Anticancer Drug Screen. Data for the mec2-1 strain (AID 157). Particulars: S. cerevisiae mec2-1 strain, stronger effect = higher value; at 50.0 µM unless noted. In outline:
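mec2-1 yeast strain, carrying an alteration in DNA damage repair or cell cycle control, was exposed to compounds; growth inhibition was measured relative to vehicle-treated controls.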

The nature of assay [3]: NCI Yeast Anticancer Drug Screen. Data for the sgs1 mgt1 strain (AID 161).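 Further: 0% = growth of cultures given vehicle only.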 Particulars: S. cerevisiae sgs1 mgt1 strain, stronger effect = higher value; at 50.0 µM unless noted. In outline:
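Compounds are added to genetically altered yeast, and growth is compared with cultures given vehicle alone to give percent inhibition.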

A short description of assay [4]: NCI Yeast Anticancer Drug Screen. Data for the cln2 rad14 strain (AID 165).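 Further: 0% = growth equal to vehicle treated cultures.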 Particulars: S. cerevisiae cln2 rad14 strain, stronger effect = higher value; at 50.0 µM unless noted. In outline: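 Yeast carrying cln2 and rad14 alterations (cell cycle control and DNA damage repair) were exposed to compounds. Growth inhibition was measured against vehicle-treated controls.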
Assay [5] in a line: NCI Yeast Anticancer Drug Screen. Data for the bub3 strain (AID 167). The note with it: S. cerevisiae bub3 mutant strain, stronger effect = higher value; at 50.0 µM unless noted. The method, boiled down:
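Whole-cell yeast assay. The mutant strain was incubated with compounds, and growth inhibition was determined by comparison with vehicle-treated cells.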

The nature of assay [6]: NCI Yeast Anticancer Drug Screen. Data for the mlh1 rad18 strain (AID 175). Particulars: S. cerevisiae mlh1 rad18 strain growth inhibition, stronger effect = higher value; at 50.0 µM unless noted. The method, boiled down:
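Growth inhibition of the yeast strain was measured after compound exposure and expressed relative to vehicle-treated controls. The strain carries defined defects in DNA damage repair.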

Molecules are shown by their SMILES. The panel holds about 79,000 compounds, 15% with a hit somewhere; the sample as a whole holds those more often. Values without a mark were called inactive. Activity calls are given as the source filed them. No stated cut-off is given here; in the data, active means growth inhibition above about 70%; inactive means the rest.

Consider `O=C(O)CCCCCCC(=O)O`, for which the growth inhibition is 2.1% in assay [1]; -4.85% in assay [2]; 2.85% in assay [3]; 2.95% in assay [4]; 0.9% in assay [5]; -2.3% in assay [6].
For the compound `CCCCCCCCCCCCCCCCCC(=O)N1CCN(C(=O)CCCCCCCCCCCCCCCCC)C1`, the growth inhibition was 30.4% in assay [1]; -18.3% in assay [2]; -4.3% in assay [3]; -19.2% in assay [4]; -1.25% in assay [5]; 1.05% in assay [6].
`COc1ccc(C2=C(Cl)c3cc(OC)c(OC)cc3C2Cl)cc1` (centres undefined): the growth inhibition in assay [1] was 14.8%; in assay [2] it was 22.6%; in assay [3], 21.2%; in assay [4], 11.8%; in assay [5] it was -0.45%; in assay [6], -41.6%.
`CCC(=N\NC(=S)NCCN(C)C)/C(C)=N/NC(=S)NCCN(C)C`: the growth inhibition in assay [1] is 57%; in assay [2] it was 13.2%; in assay [3], 52.2%; in assay [4] it was 4.95%; in assay [5], 16.5%; in assay [6], 54.9%.
With `C/C(=N\NC(=S)Nc1nccs1)c1ccccn1`, the growth inhibition in assay [1] was 96.7% (active); in assay [2], 97.8% (active); in assay [3], 97.6% (active); in assay [4] it was 90.5% (active); in assay [5] it was 96% (active); in assay [6] it was 98.4% (active).
For the compound `Clc1cc2cc3cccc[n+]3cc2cc1Cl`, the growth inhibition in assay [1] is 54%; in assay [2], 16.1%; in assay [3], 26.2%; in assay [4], -22.9%; in assay [5], 14.6%; in assay [6], 3.7%.
For the compound `CCOC(=O)C(Cc1cc(N)c(Oc2ccc(OC)cc2)c(N)c1)NC(C)=O` (centres undefined), the growth inhibition in assay [1] is -16.1%; in assay [2], -36.9%; in assay [3], -4.65%; in assay [4], 14.9%; in assay [5] it was -9.1%; in assay [6], 5.25%.
As for `CSc1ccc(Nc2cc(=O)[nH]c(=O)[nH]2)cc1`, the growth inhibition was 14.6% in assay [1]; 8.75% in assay [2]; 18.1% in assay [3]; 2.3% in assay [4]; 3.7% in assay [5]; -10.9% in assay [6].
Turning to `COc1cccc(N2C(=O)C3c4[nH]c5ccc(C)cc5c4C4CCC(C)CC4C3C2=O)c1` (centres undefined), the growth inhibition is -10.7% in assay [1]; -27.4% in assay [2]; -29.1% in assay [3]; -6.5% in assay [4]; -23.1% in assay [5]; -13.4% in assay [6].
Take `CCOC(=O)C(C)NC(=O)C(C)NC(=O)C(C)NC(=O)C(C)NC(=O)C(C)NC(=O)OCc1ccccc1` (centres undefined): the growth inhibition in assay [1] was 87.1% (active); in assay [2], 85.8% (active); in assay [3] it was 7.15%; in assay [4], -0.35%; in assay [5], 15.7%; in assay [6], -46.8%.
For `COC(=O)C(Cc1ccc(N(C)C)cc1)(NC(=O)c1ccccc1)P(=O)(OC)OC` (centres undefined), the growth inhibition in assay [1] is -17.8%; in assay [2] it was 10.8%; in assay [3], -28.2%; in assay [4] it was 1.9%; in assay [5], 4.4%; in assay [6], -5.4%.
With `Cc1ccc(NC(=S)N2CCCC(C)C2)cc1C` (centres undefined), the growth inhibition in assay [1] was -1.15%; in assay [2], -9.85%; in assay [3] it was 6.15%; in assay [4], -7.3%; in assay [5], 6.15%; in assay [6], -23.6%.
`c1ccc2c(c1)nnn2C1CCCCO1` (centres undefined): the growth inhibition in assay [1] is -4.8%; in assay [2], -13.2%; in assay [3] it was -19.5%; in assay [4], -5.1%; in assay [5] it was -22.4%; in assay [6], -72.8%.
Turning to `O=C(CSc1nc(-c2ccccc2)c(-c2ccccc2)[nH]1)N/N=C/c1ccc(O)cc1`, the growth inhibition was -8.15% in assay [1]; -3.2% in assay [2]; -12.2% in assay [3]; -21.9% in assay [4]; 5.6% in assay [5]; -25.6% in assay [6].
For the compound `O=c1[nH]nc(-c2ccccc2)nc1/C(=N\Nc1ccccc1)c1ccccc1`, the growth inhibition in assay [1] was 15.5%; in assay [2], -12.3%; in assay [3], 1.05%; in assay [4], 0.85%; in assay [5] it was 12.5%; in assay [6], 14.7%.
Turning to `Cc1ccc(/C=N/NC(N)=S)nn1`, the growth inhibition in assay [1] is 3.45%; in assay [2], 2.25%; in assay [3], -8.15%; in assay [4], -67.4%; in assay [5], 2.45%; in assay [6] it was 5.4%.
For `CCCCn1cnc2c(SC)ncnc21`, the growth inhibition in assay [1] was -8.1%; in assay [2], -23.9%; in assay [3], -18.4%; in assay [4], -0.35%; in assay [5], -32.8%; in assay [6], -3.65%.
Consider `COc1ccc(CCNS(=O)(=O)c2c(C)c(C)c(C)c(C)c2C)cc1OC`, for which the growth inhibition in assay [1] is -2.2%; in assay [2], -20.6%; in assay [3], 5.1%; in assay [4], 21.1%; in assay [5], 21.2%; in assay [6] it was 6.8%.
Turning to `O=[N+]([O-])c1ccccc1/C=C/c1ccccn1`, the growth inhibition in assay [1] was 2.4%; in assay [2] it was 2.35%; in assay [3] it was -3.55%; in assay [4] it was 20%; in assay [5] it was 41.3%; in assay [6], 21.1%.
Consider `NC(Cc1cc(Br)c(Oc2ccc(O)cc2)c(Br)c1)C(=O)O` (centres undefined), for which the growth inhibition was 19.8% in assay [1]; 12.8% in assay [2]; -9.1% in assay [3]; -0.55% in assay [4]; 2.55% in assay [5]; 20.9% in assay [6].
With `O=C(CCC/C(CC(=O)c1ccc(Br)cc1)=N\O)Nc1ccccc1`, the growth inhibition in assay [1] is 52.9%; in assay [2] it was 25.8%; in assay [3] it was 17.8%; in assay [4] it was 19.6%; in assay [5], 28.7%; in assay [6], 25.7%.
For the compound `CCCCOC(=O)COCC(=O)OC(C)C(=O)OCCCC` (centres undefined), the growth inhibition in assay [1] was -20.9%; in assay [2] it was 13.1%; in assay [3] it was 6.55%; in assay [4], -22.1%; in assay [5], 20%; in assay [6], 4.1%.
As to `O=C(O)c1ccc(NCO)cc1`, the growth inhibition in assay [1] was 7.05%; in assay [2] it was 5.15%; in assay [3], -13.2%; in assay [4] it was 33.7%; in assay [5] it was 4.3%; in assay [6], 7.85%.
In the case of `CC(=O)c1cccc(NC(=O)CCCCCCCCC(=O)Nc2cccc(C(C)=O)c2)c1`, the growth inhibition in assay [1] is -5.7%; in assay [2], -0.7%; in assay [3], -1.55%; in assay [4] it was -49.5%; in assay [5], -1.2%; in assay [6] it was 2.95%.
In the case of `COc1ccc(C(=O)CCC(=O)O)c(O)c1`, the growth inhibition in assay [1] was -3.25%; in assay [2] it was 1.35%; in assay [3] it was -12.6%; in assay [4], -11.1%; in assay [5] it was -4.15%; in assay [6], -11.3%.
With `CCOc1ccc(N2C(=O)/C(=C/c3ccc(N(CCC#N)CCC#N)cc3)N=C2c2cc([N+](=O)[O-])ccc2Cl)cc1`, the growth inhibition in assay [1] was 5.85%; in assay [2], -1.15%; in assay [3], -9.8%; in assay [4], 17.8%; in assay [5] it was 9.3%; in assay [6], -6.6%.
As for `CCOC(=O)C1C(=O)CC(C)(O)C(C(=O)OCC)C1c1ccc(OC)cc1` (centres undefined), the growth inhibition in assay [1] is -27.4%; in assay [2], 2.55%; in assay [3], 8.65%; in assay [4], -5.95%; in assay [5], -2%; in assay [6], 21.8%.
On to `Cc1ccc(S(=O)(=O)OC2CSS(=O)CC2OS(=O)(=O)c2ccc(C)cc2)cc1` (centres undefined), for which the growth inhibition in assay [1] was 12.8%; in assay [2], -3.15%; in assay [3], 4.45%; in assay [4], 19.1%; in assay [5], -1.4%; in assay [6], 21.1%.
Regarding `CCOC(=O)/C(=C\c1ccccc1)c1ccccc1`, the growth inhibition in assay [1] was 7.15%; in assay [2] it was 5.5%; in assay [3], 9.65%; in assay [4], 7.85%; in assay [5] it was 27.1%; in assay [6], -6.8%.
Regarding `CCOC(=O)c1[nH]cc(C(=O)O)c1C`, the growth inhibition is 15.3% in assay [1]; 0.15% in assay [2]; 6.05% in assay [3]; -44.7% in assay [4]; 1.25% in assay [5]; 17.2% in assay [6].
For `C=C(C)CC(=O)O.CC(=O)[CH-]C(C)=O.CC(=O)[CH-]C(C)=O.CC(=O)[CH-]C(C)=O.[Zn+2].[Zn]`, the growth inhibition in assay [1] is 30.2%; in assay [2], 10.8%; in assay [3], 16.2%; in assay [4], 6.8%; in assay [5], -0.85%; in assay [6], 21.1%.
As to `Clc1ccccc1Nc1nc(Nc2ccccc2Cl)nc(Nc2ccccc2Cl)n1`, the growth inhibition is 21.1% in assay [1]; 19.4% in assay [2]; 21.6% in assay [3]; 37.9% in assay [4]; 7.3% in assay [5]; 5.95% in assay [6].
On to `O=C(Oc1ccccc1)C(=O)Oc1ccccc1`, for which the growth inhibition is -20.6% in assay [1]; -24.9% in assay [2]; -8.75% in assay [3]; -15.4% in assay [4]; -0.1% in assay [5]; 6.4% in assay [6].
As for `OCc1ccc(Cl)c(Cl)c1`, the growth inhibition is -4.15% in assay [1]; -11.9% in assay [2]; 0.1% in assay [3]; 8.15% in assay [4]; 2.8% in assay [5]; 3.3% in assay [6].
Take `OCCCCC(O)CO` (centres undefined): the growth inhibition is -2.55% in assay [1]; -13.7% in assay [2]; -1.1% in assay [3]; -8.65% in assay [4]; -18.6% in assay [5]; -7.3% in assay [6].
With `CC(C)(C)OC(=O)NNS(=O)(=O)CCC(NC(=O)OCc1ccccc1)C(=O)OCc1ccccc1` (centres undefined), the growth inhibition in assay [1] is 46.7%; in assay [2], 93.2% (active); in assay [3] it was 51.1%; in assay [4], 86.5% (active); in assay [5], 94.5% (active); in assay [6], 95.6% (active).
As to `CCOC(=O)c1cn[nH]c1C`, the growth inhibition in assay [1] was 1.35%; in assay [2] it was -0.9%; in assay [3], -2.2%; in assay [4] it was -21.4%; in assay [5] it was -3.05%; in assay [6], -1.95%.
Turning to `O=C1/C(=C/c2cccc([N+](=O)[O-])c2)Cc2ccccc21`, the growth inhibition is 12.7% in assay [1]; -5.9% in assay [2]; 5.65% in assay [3]; 14.1% in assay [4]; 17.6% in assay [5]; 5.05% in assay [6].
Consider `COc1cc(C2CC(C)(Nc3ccccc3)Oc3cc4c(cc32)OCO4)cc(OC)c1OC` (centres undefined), for which the growth inhibition is -6.35% in assay [1]; -13.7% in assay [2]; -3.55% in assay [3]; 4.95% in assay [4]; 4.1% in assay [5]; -14.2% in assay [6].
